Values joined by “and” are separate entries in the source; they are usually repeats but may differ in a detail not shown here. Identical values can stand only once. Inconclusive results are not listed. Some structures have more than one record in an assay (separate samples or runs), and their calls can disagree. Active and inactive are the calls of the source. Unless noted, calls come from the whole dose curve; as a rule, active = well fitted curve in the direction sought with a large enough effect in the repeat runs; inconclusive = weak or mixed curves; inactive = no such curve, though single readings can be large; an effect the other way counts as inactive or inconclusive.
Assays:
[1] = qHTS assay to identify small molecule agonists of the hypoxia (HIF-1) signaling pathway - cell viability counter screen (AID 1224844; calls by dose curve; note: nearly all actives have a fitted effect of over 50% in size; note: potency is the fitted concentration of half-maximal effect)
Summary of the method: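 HRE-bla ME-180 cells in medium with 0.5% dialyzed FBS were preincubated 5 hrs at 37C, exposed to compounds for 17 hrs, then viability was read as CellTiter-Glo luminescence after 30 min at room temperature, in the reporter wells.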

[2] = qHTS assay to identify small molecule agonists of H2AX (AID 1224845; active = well fitted activation curve with a large enough effect in the signal ratio in the repeat runs, not every such curve was filed as active; the % refers to the signal ratio; note: potency is the fitted concentration of half-maximal effect)
Summary of the method: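 Wild-type CHO-K1 cells, plated overnight, exposed 3hr at 37C to 15 concentrations (0.76% DMSO final). Lysed, then HTRF anti-pH2AX (S139) cryptate and anti-H2AX-d2 antibodies, 24 hr room temperature; 665/620 nm emission read.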

[3] = qHTS assay to identify small molecule agonists of the hypoxia (HIF-1) signaling pathway (AID 1224846; active = well fitted activation curve with a large enough effect in the signal ratio in the repeat runs, not every such curve was filed as active; the % refers to the signal ratio)
Summary of the method: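 HRE-bla ME-180 cells (beta-lactamase reporter under hypoxia response element) were plated at 2,000 cells/well in medium with 0.5% dialyzed FBS, rested 5 hrs, then given compounds in DMSO for 17 hrs at 37C, 5% CO2. Reporter induction was read with CCF4-AM FRET substrate.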

[4] = qHTS assay to identify small molecule agonists of H2AX - cell viability counter screen (AID 1224847; calls by dose curve; note: top concentration of the series differs between compounds; nearly all actives have a fitted effect of over 30% in size)
Summary of the method: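 CHO-K1 cells plated overnight at 37C, then exposed 3 h at 37C to compounds at 15 concentrations (0.76% DMSO final). Viability by CellTiter-Glo luminescence after 30 min at room temperature.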

[5] = qHTS RealTime-Glo MT Cell Viability Assay in HepG2 cells - 24 hour (AID 1224867); note: nearly all actives have a fitted effect of over 50% in size; note: potency is the fitted concentration of half-maximal effect
Summary of the method: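 Tox21 10K library screened in qHTS format on HepG2 cells carrying RealTime-Glo reagents. Compounds were added after a 5 h preincubation, and the luminescent signal from continuous culture was measured repeatedly during 40 h treatment.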

[6] = qHTS RealTime-Glo MT Cell Viability Assay in HEK293 cells - 32 hour (AID 1224868); note: nearly all actives have a fitted effect of over 50% in size; note: potency is the fitted concentration of half-maximal effect
Summary of the method: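 Luminescence generated by NanoLuc from substrate produced by living HEK293 cells served as the viability signal. Each value reflects the reading at its stated time point during continuous 40 h compound exposure at 37 C.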

[7] = A CellTox Green Cytotoxicity Assay to monitor cytotoxicity in HEK293 cells - 0 hour (AID 1224869); note: nearly all actives have a fitted effect of over 50% in size; note: potency is the fitted concentration of half-maximal effect
Summary of the method: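 HEK293 cells premixed with CellTox Green dye were seeded at 600 cells/well and left 5 h at 37 C/5% CO2 before pin transfer of 23 nL compound in DMSO. Fluorescence from dye bound to dead-cell DNA was read during 40 h treatment.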

[8] = qHTS RealTime-Glo MT Cell Viability Assay in HepG2 cells - 40 hour (AID 1224870); note: nearly all actives have a fitted effect of over 50% in size; note: potency is the fitted concentration of half-maximal effect
Summary of the method: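 HepG2 cells (600/well) mixed with RealTime-Glo MT reagent, settled 5 h at 37 C/5% CO2 before compound addition. Nonlytic NanoLuc luminescence from viable-cell prosubstrate reduction read repeatedly during 40 h treatment at 37 C.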

[9] = qHTS assay to identify small molecule antagonists of the estrogen related receptor (ERR) signaling pathway from Tox21 library (AID 1224848); note: nearly all actives have a fitted effect of over 50% in size
Summary of the method: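 Luminescent reporter read-out (ONE-Glo) from NTP's ERR cell line after 18 h treatment at 37 C with DMSO-dissolved Tox21 compounds; cells pre-plated 6 h beforehand at 2,000 per well.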

[10] = qHTS assay to identify small molecule agonists of the estrogen related receptor (ERR) signaling pathway from Tox21 library (AID 1224849; calls by dose curve; note: nearly all actives have a fitted effect of over 15% in size); details: ERR reporter cell line, ONE-Glo luciferase, 18 h
Summary of the method: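 ERR reporter cell line (NTP) seeded, rested 6 h at 37 C/5% CO2, then pinned with Tox21 compounds in DMSO. After 18 h at 37 C, ONE-Glo luciferase luminescence was read following 30 min at room temperature.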
% is set by controls: 0 for no effect and ±100 for the full control effect.

CCN1C(=O)c2ccccc2C1Nc1ccc(OCCN2CCCCC2)cc1 (stereo unspecified)
active: Potency [6] 5.35 µM
inactive: Potency [1] | Potency [2] | Potency [3] | Potency [4] | Potency [5] | Potency [7] | Potency [8]

CN(C)CCN1CCN(c2cccc(Cl)c2)C1=O
inactive: Potency [1] | Potency [2] | Potency [3] | Potency [4] | Potency [5] | Potency [7] | Potency [8]

COc1ccc(NC(=O)CC(C)=O)cc1
inactive: Potency [1] | Potency [2] | Potency [3] | Potency [4] | Potency [6] | Potency [7]

c1cnccn1
inactive: Potency [1] | Potency [2] | Potency [3] | Potency [4] | Potency [6] | Potency [7] | Potency [8]

COc1cccc(OC)c1C(=O)O
inactive: Potency [1] | Potency [2] | Potency [3] | Potency [4] | Potency [6] | Potency [7] | Potency [8]

O=[N+]([O-])c1ccc(F)c(Cl)c1
inactive: Potency [1] | Potency [2] | Potency [3] | Potency [4] | Potency [5] | Potency [6] | Potency [7] | Potency [8]

CCCCNS(=O)(=O)c1ccc(C)cc1
inactive: Potency [1] | Potency [2] | Potency [3] | Potency [4] | Potency [5] | Potency [6] | Potency [7] | Potency [8]

[Cu+]
inactive: Potency [1] | Potency [2] | Potency [7]
active: Potency [8] 34.7 µM

CC(=O)Oc1cc2c(s1)CCN(C(C(=O)C1CC1)c1ccccc1F)C2 (stereo unspecified)
inactive: Potency [1] | Potency [3] | Potency [4] | Potency [9] | activity change, positive = activation ([10]; at 42.5 µM (top of the series)) -6.5% | Potency [5] | Potency [6] | Potency [7] | Potency [8]

OCC(F)(F)F
inactive: Potency [1] | Potency [3] | Potency [4] | Potency [9] | activity change, positive = activation ([10]; at 92.4 µM (top of the series)) -0.31% | Potency [5] | Potency [6] | Potency [7]

Cc1cccc(C)c1NC(=O)c1ccc(N)cc1
inactive: Potency [1] | Potency [3] | Potency [4] | Potency [9] | activity change, positive = activation ([10]; at 42.5 µM (top of the series)) 5.09% | Potency [5] | Potency [6] | Potency [7]

COc1cccc2c1C(=O)c1c(O)c3c(c(O)c1C2=O)C[C@@](O)(C(C)=O)C[C@@H]3O[C@H]1C[C@H](N)[C@H](O)[C@H](C)O1
553 nM (active) and inactive: Potency [1]
active: Potency [2] 0.0391 µM | Potency [5] 24.7 µM | Potency [6] 69.6 nM and 3.4 nM | Potency [7] 43.9 µM
inactive: Potency [4] | Potency [9] | activity change, positive = activation ([10]; at 42.5 µM (top of the series)) -0.62% | activity change, positive = activation ([10]; at 92.4 µM (top of the series)) -74.3%

Cc1cc(C(C)(C)C)cc(C)c1CC1=NCCN1
inactive: Potency [1] | Potency [2] | Potency [4] | Potency [9] | activity change, positive = activation ([10]; at 42.5 µM (top of the series)) -3.5% | Potency [5] | Potency [6]

— PubChem BioAssay (Tox21)
